# High-throughput results (PubChem BioAssay)
# Compounds with a hit are over-represented: about 2.3% of the library has one in this group of screens.
# 12-LOX inh: blocks human arachidonate 12S-lipoxygenase; purified 12hLO, xylenol orange hydroperoxide absorbance; P18054; AID 1671190; 1.1% of 580,000 active; Potency, µM (series often up to 108 µM), without a hit: at the highest dose activity change, negative = inhibition, most hits filed as inhibitors; also: % is scaled to controls: 0 for no effect and ±100 for the full control effect
#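 Hydroperoxide product was detected by ferrous iron/xylenol orange as the 573 to 405 nm absorbance ratio. Arachidonic acid at 40 uM (final) was turned over for 30 min at room temperature by 150 nM human 12hLO, pH 7.0 Hepes buffer, after 15 min compound preincubation.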
# Glioma ERSR ind: ER stress response induction in glioma; U87-MG GRP78 promoter luciferase reporter, 16 h; Potency, µM, for the others: at the highest dose activation, hits mostly activators; AID 602332; 0.02% of 420,000 active; also: series mostly up to about 76 µM; % of control where 0% means no effect; nearly all actives have a fitted effect of over 35% in size
#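 ERSR induction read as luciferase luminescence (Bright-Glo, 10 min at room temperature) in stably transfected human U87-MG glioma cells exposed to compounds for 16 h, using GRP78 as sensor.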
# GLP-1R agonist: GLP-1 receptor (human) agonism | HEK293 GLP-1R CRE-luciferase, luminescence, 4-6 h; cells express a hypersensitive GLP-1R form | Potency, µM (highest dose often 45.6 µM), inactives show at the top dose activation, most hits filed as activators | 0.007% of 380,000 active | AID 624172; also: % of control where 0% means no effect
# PTHR1 ag: agonists of human PTHR1 parathyroid hormone receptor. HEK293 GP2 PTHR1 cells, GloSensor cAMP luminescence, 1 h. 0.075% of 410,000 active. AID 743266. Potency, µM (titrated, usually from 115 µM), without a hit: top-dose activation, most hits filed as activators. Q03431; also: nearly all actives have a fitted effect of over 55% in size
#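 HEK-293-derived GP2 cells expressing PTHR1 and a GloSensor cAMP reporter, 3,000/well, plated overnight, given luciferin plus IBMX (each 0.5 mM as added) for 1 h at 37 °C, then compound for 1 h at 37 °C. Luminescence was read after 15 min at room temperature.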
# GLP-1R inv ag: acts as inverse agonist at human GLP-1 receptor; 1.6% of 410,000 active; P43220; HEK293 GLP-1R CRE-luciferase, luminescence, 24 h; GLP-1R form is constitutively active; Potency, µM (series often up to 38.3 µM), for inactives: at the top dose activity change, negative = inhibition, usual class: inhibitors; also: % is scaled to controls: 0 for no effect and ±100 for the full control effect; nearly all actives have a fitted effect of over 55% in size
#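 HEK293 cells stably co-expressing a cAMP-responsive luciferase reporter and constitutively active GLP-1R were seeded, incubated 12 h, then exposed to compounds for 24 h at 37 C. Luminescence was read 12 min after detection reagent; inverse agonists lower signal.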
# GLS inhibitor: inhibitors of human glutaminase (GLS); Potency, µM (series often up to 45.5 µM), inactives show top-dose activity change, negative = inhibition, actives largely listed as inhibitors; GLS enzymatic activity, qHTS titration; 0.21% of 410,000 active; O94925; also: % is scaled to controls: 0 for no effect and ±100 for the full control effect
# Target sequence (O94925 whole entry, looked up): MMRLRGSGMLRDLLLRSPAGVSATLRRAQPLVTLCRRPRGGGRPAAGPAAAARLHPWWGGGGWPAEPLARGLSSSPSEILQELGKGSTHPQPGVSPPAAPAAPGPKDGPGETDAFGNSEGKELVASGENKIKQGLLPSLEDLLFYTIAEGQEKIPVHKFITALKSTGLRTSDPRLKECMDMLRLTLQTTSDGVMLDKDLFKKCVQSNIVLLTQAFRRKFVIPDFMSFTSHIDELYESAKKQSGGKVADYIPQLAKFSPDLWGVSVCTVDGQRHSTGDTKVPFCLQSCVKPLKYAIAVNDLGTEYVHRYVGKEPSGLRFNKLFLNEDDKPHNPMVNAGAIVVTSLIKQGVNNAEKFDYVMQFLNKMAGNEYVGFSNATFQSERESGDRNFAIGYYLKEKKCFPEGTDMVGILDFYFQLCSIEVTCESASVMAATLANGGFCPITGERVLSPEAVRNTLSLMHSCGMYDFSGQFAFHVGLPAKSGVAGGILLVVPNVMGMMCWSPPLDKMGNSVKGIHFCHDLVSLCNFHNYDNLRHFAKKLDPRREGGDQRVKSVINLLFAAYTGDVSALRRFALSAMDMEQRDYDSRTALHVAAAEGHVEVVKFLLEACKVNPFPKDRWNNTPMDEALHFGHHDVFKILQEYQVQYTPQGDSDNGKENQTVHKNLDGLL
#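 Coupled fluorescence readout: glutamate oxidase/HRP/Amplex Red detect glutamate formed by hKGA from L-glutamine (1 mM solution added). Buffer 45 mM KH2PO4 pH 8.2, 0.02% Tween-20; reads at t0 and 30 min RT.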
# * = called active by the depositor; i = inactive; u = inconclusive; x = no result shown; [ ] = remark or other dose. Calls follow the shape of the dose curve; as a rule, active = well fitted curve in the direction sought with a large enough effect; inconclusive = small, poorly fitted or top-dose-only effect, or another doubt; inactive = no such curve, though single readings can be large; an effect the other way counts as inactive or inconclusive. Potency is read from the fitted curve at half-maximal effect.
SMILES,12-LOX inh,Glioma ERSR ind,GLP-1R agonist,PTHR1 ag,GLP-1R inv ag,GLS inhibitor
Cc1cc(C)c2cc(C(=O)N(C)C3CCN(C)CC3)[nH]c2c1,26%,-5%,9%,i,5µM*,-5%
COc1cccc(C2C(C#N)=C(N)OC3=C2C(=O)CC(c2ccco2)C3)c1OCc1ccc(F)cc1 (stereo unspecified),u,-4%,1%,i,u,13%
O=C(NC(=S)Nc1nc(-c2ccccc2)cs1)c1cccnc1,35µM*,2%,-1%,-16%,1%,1%
Cc1ccc(OCc2nc(C#N)c(NCc3ccncc3)o2)c(C)c1,-18%,x,x,x,x,x
Cc1ccc2nc(CO[C@H]3CN(c4ccc(C#N)cn4)C[C@H]3F)[nH]c2c1,14µM*,x,x,x,x,x
O=C(CCc1ncc(-c2ccc(Cl)cc2)o1)Nc1ccc(F)cc1F,-9%,x,x,x,x,x
COc1cccc(NC(=S)NC(Cc2ccccc2)c2ccccc2)c1 (stereo unspecified),40µM*,-3%,4%,-2%,u,-1%
COc1ccc(CCC(C)N2CCC(CO)(Cc3ccccc3)CC2)cc1 (stereo unspecified),u,0%,7%,-5%,7.9µM*,-2%
CC(C)(C)C(=O)NC(=S)Nc1cc(C(F)(F)F)ccc1N1CCOCC1,35µM*,-4%,12%,i,u,-10%
CCc1ccccc1N(CC)C(=O)C1CCN(c2ncnc3c2nc2n3CCCCC2)CC1,-3%,u,-2%,-51%,8.9µM*,4%
Cc1ccc2[nH]cc(CCNC3CC(=O)N(c4ccc(F)cc4)C3=O)c2c1 (stereo unspecified),-31%,x,x,x,x,x
Cc1cccnc1NC(=S)Nc1ccc(Cl)c(Cl)c1,8.9µM*,-4%,-6%,i,u,-16%
Cc1ccc(NC(=O)CSc2ncc(S(=O)(=O)c3ccc(C(C)C)cc3)c(=O)[nH]2)cc1C,45µM*,-1%,10%,-16%,15%,-6%
Cc1ccccc1NC(=S)NCCSc1ccc(Cl)cc1,45µM*,-1%,14%,-10%,u,-2%
CC1=C[C@@H](CNS(=O)(=O)c2ccccc2)[C@H](C(C)C)C[C@H]1CC(=O)NCc1ccc(C#N)cc1,35µM*,x,x,x,x,x
CCC1Oc2ccc(C)cc2N(CC(=O)N(Cc2ccc(C)o2)C2CCCC2)C1=O (stereo unspecified),-20%,19%,-17%,-4%,4.5µM*,-3%
O=C(CSCc1coc(-c2ccc(Cl)cc2)n1)NCCc1ccccc1,-10%,x,x,x,x,x
OC(COc1ccc2c(c1)OCO2)CN1CCN(c2ccccc2)CC1 (stereo unspecified),-23%,-3%,1%,-11%,8.9µM*,17%
COc1ccc(/C=C2\C(=O)ON=C2c2ccccc2)cc1,u,-1%,1%,-9%,-6%,70%
Cc1ccc(C(=O)CCC(=O)OCC(=O)c2ccc(Cl)c(Cl)c2)cc1,-35%,x,x,x,x,x
COc1ccc(-c2nc(N3CCCCCC3)sc2C(=O)c2ccccc2)cc1,1%,-5%,5%,-8%[57.5 µM],2µM*,9%
Fc1cccc(Cl)c1C1NC(=S)NC2=C1CCc1ccccc12 (stereo unspecified),40µM*,x,x,x,x,x
CCCc1nc2ccccc2c(C(=O)OCC(=O)N2CCc3ccccc32)c1CC,-18%,-4%,-4%,-3%,2.8µM*,-3%
CCCCN(C)C(=O)C1CCN(CC(C)c2ccccc2)CC1 (stereo unspecified),1µM*,x,x,x,x,x
O=C(NCCc1ccc(F)cc1)c1cc(=O)[nH]c2ccccc12,1%,x,x,x,x,x
SMILES,12-LOX inh,Glioma ERSR ind,GLP-1R agonist,PTHR1 ag,GLP-1R inv ag,GLS inhibitor
Cc1c(Cl)cccc1NC(=S)N(Cc1cccnc1)Cc1ccccc1Cl,-4%,-2%,10%,i,11µM*,-13%
COC(=O)CN(CC(=O)NC(=O)NCC(F)(F)F)Cc1ccccc1,-33%,x,x,x,x,x
Cc1n[nH]c(C)c1CCCCOc1ccccc1,-10%,-1%,1%,-30%,9%,-6%
OCCC1CN(Cc2c(O)ccc3ccccc23)CCN1CCc1ccccc1 (stereo unspecified),7.1µM*,1%,21%,-27%,u,0%
O=C(NNc1cccc(Cl)n1)c1c(F)cccc1F,4%,13%,3%,i,19%,7.9µM*
CCCCN(C)S(=O)(=O)c1ccc(NC(=O)Cc2nc(-c3ccccc3)oc2C)cc1,17%,x,x,x,x,x
Cc1ccc(C)c(NC(=O)CSc2nnc(-c3cc4occc4n3C)n2-c2ccccc2C)c1,-28%,1%,x,i,11µM*,5%
CCC(C)[C@H](NC(=O)Nc1ccc2oc(-c3cccnc3)nc2c1)C(=O)OC (stereo partly specified),-24%,x,x,x,x,x
CC1CCN([C@@H]2[C@H](O)[C@H](CO)O[C@@H]2CNC(=O)c2ccc(F)c(Cl)c2)CC1,8%,x,x,x,x,x
CCCCN(CC)CCCNC(=O)Nc1sc2nc3n(c(=O)c2c1C)CCC(C)CC3 (stereo unspecified),-9%,0%,x,-19%,10µM*,41%
Cn1c(=O)c2c(nc(NCc3ccc4c(c3)OCO4)n2Cc2c(F)cccc2Cl)n(C)c1=O,0%,x,x,x,x,x
CC[N+](CC)(CC)CCCOC(=O)C1(c2ccccc2)CCCC1,20µM*,x,x,x,x,x
CCOc1cc2c(cc1NC(=O)c1cc(C)ccc1OC)OC(C)C2 (stereo unspecified),9%,x,x,x,x,x
Cc1cc(C)c2cccc(NC(=O)C(C)N3C(=O)c4ccccc4C3=O)c2n1 (stereo unspecified),32%,x,x,x,x,x
Cc1cccc(C)c1-n1nnnc1SCC(=O)N(Cc1ccco1)C1=CCCCC1,-52%,x,x,x,x,x
Cc1ccc(S(=O)(=O)NC(C)(C)CN2CCNCC2)cc1,7%,-3%,-2%,-9%,-19%,11%
O=S(=O)(Nc1nc(-c2ccco2)c(-c2ccco2)s1)c1ccc(F)cc1F,7.9µM*,-2%,-2%,i,4%,12%
FC(F)(F)c1cccc(NC(=S)N(CCCN2CCCC2)Cc2cccn2Cc2ccc(Cl)cc2)c1,u,-12%,3%,i,6.3µM*,-15%
Cc1ccc(C(=O)O)cc1NS(=O)(=O)c1ccc2ccccc2c1,-13%,0%,-3%,i,-5%,7%
CCCCN(C)c1nc(-c2ccco2)c2c(c1C#N)CC(C)(C)OC2,40µM*,-13%,5%,-47%,u,1%
CC(=O)/C(=C(/O)c1ccccc1)c1nc2ccccc2[nH]1,11%,-3%,-1%,i,4%[7.66 µM],-3%
COCCSc1ccccc1C(=O)Nc1ccc(Br)cc1,35µM*,0%,8%,-12%,u,0%
CCOc1ccc(NC(=O)Cn2sc3nc(C)cc(C)c3c2=O)cc1,x,-5%,1%,-10%,40%,u
O=C(CN1CCN(CC(=O)Nc2cccc(F)c2)CC1)NCCc1c[nH]c2ccccc12,13%,x,x,x,x,x
O=C(/C=C/c1ccccc1)Nc1ccccc1C(=O)NCc1cccnc1,28%,x,x,x,x,x
O=C(Nc1ccccc1)Nc1cccc(NC(=O)Nc2ccccc2)c1F,0%,-2%,5%,-6%,4%,1%
